The nature of experiment [1]: small molecules captured by biotinylated probe aFSTL3 – biochemical, small-molecule microarray, fluorescence 635/667, stem cell growth factor project, primary screen (AID 1064).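 Further: measures binding of the biotinylated anti-FSTL3 antibody to printed compounds.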 The following applies: higher = more signal.
A short description of experiment [2]: binders from COS7 lysate, DM2A8 probe, primary screen, torsin A project, cell lysate, small-molecule microarray, fluorescence 635/667 (AID 1065). The following applies: higher = more signal, COS7 lysate expressing mutant human TOR1A.
Experiment [3] is described as follows: small molecules captured by biotinylated probe aFGF2 – biochemical, small-molecule microarray, fluorescence 635/667, stem cell growth factor project, primary screen (AID 1067).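 Further: measures binding of biotinylated aFGF2 protein to printed compounds on slides; z-score merges feature fluorescence and signal-to-noise across triplicate slides.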 The following applies: higher = more signal.
Experiment [4] in a line: small molecules captured by biotinylated probe aFGF10 – biochemical, small-molecule microarray, fluorescence 635/667, stem cell growth factor project, primary screen (AID 1071).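 Further: score merges 667 nm spot intensity and signal to noise from triplicate slides.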 The following applies: higher = more signal.
In experiment [5] the target is Neurogenic locus notch homolog protein 2 (Homo sapiens) (UniProt Q04721). In words: small molecules binding Notch2 protein – biochemical, small-molecule microarray, 635 nm fluorescence, stem cell growth factors, primary screen (AID 1073). The following applies: higher = more signal.
Neurogenic locus notch homolog protein 2 (Homo sapiens), sequence (Q04721 whole entry, looked up, canonical isoform): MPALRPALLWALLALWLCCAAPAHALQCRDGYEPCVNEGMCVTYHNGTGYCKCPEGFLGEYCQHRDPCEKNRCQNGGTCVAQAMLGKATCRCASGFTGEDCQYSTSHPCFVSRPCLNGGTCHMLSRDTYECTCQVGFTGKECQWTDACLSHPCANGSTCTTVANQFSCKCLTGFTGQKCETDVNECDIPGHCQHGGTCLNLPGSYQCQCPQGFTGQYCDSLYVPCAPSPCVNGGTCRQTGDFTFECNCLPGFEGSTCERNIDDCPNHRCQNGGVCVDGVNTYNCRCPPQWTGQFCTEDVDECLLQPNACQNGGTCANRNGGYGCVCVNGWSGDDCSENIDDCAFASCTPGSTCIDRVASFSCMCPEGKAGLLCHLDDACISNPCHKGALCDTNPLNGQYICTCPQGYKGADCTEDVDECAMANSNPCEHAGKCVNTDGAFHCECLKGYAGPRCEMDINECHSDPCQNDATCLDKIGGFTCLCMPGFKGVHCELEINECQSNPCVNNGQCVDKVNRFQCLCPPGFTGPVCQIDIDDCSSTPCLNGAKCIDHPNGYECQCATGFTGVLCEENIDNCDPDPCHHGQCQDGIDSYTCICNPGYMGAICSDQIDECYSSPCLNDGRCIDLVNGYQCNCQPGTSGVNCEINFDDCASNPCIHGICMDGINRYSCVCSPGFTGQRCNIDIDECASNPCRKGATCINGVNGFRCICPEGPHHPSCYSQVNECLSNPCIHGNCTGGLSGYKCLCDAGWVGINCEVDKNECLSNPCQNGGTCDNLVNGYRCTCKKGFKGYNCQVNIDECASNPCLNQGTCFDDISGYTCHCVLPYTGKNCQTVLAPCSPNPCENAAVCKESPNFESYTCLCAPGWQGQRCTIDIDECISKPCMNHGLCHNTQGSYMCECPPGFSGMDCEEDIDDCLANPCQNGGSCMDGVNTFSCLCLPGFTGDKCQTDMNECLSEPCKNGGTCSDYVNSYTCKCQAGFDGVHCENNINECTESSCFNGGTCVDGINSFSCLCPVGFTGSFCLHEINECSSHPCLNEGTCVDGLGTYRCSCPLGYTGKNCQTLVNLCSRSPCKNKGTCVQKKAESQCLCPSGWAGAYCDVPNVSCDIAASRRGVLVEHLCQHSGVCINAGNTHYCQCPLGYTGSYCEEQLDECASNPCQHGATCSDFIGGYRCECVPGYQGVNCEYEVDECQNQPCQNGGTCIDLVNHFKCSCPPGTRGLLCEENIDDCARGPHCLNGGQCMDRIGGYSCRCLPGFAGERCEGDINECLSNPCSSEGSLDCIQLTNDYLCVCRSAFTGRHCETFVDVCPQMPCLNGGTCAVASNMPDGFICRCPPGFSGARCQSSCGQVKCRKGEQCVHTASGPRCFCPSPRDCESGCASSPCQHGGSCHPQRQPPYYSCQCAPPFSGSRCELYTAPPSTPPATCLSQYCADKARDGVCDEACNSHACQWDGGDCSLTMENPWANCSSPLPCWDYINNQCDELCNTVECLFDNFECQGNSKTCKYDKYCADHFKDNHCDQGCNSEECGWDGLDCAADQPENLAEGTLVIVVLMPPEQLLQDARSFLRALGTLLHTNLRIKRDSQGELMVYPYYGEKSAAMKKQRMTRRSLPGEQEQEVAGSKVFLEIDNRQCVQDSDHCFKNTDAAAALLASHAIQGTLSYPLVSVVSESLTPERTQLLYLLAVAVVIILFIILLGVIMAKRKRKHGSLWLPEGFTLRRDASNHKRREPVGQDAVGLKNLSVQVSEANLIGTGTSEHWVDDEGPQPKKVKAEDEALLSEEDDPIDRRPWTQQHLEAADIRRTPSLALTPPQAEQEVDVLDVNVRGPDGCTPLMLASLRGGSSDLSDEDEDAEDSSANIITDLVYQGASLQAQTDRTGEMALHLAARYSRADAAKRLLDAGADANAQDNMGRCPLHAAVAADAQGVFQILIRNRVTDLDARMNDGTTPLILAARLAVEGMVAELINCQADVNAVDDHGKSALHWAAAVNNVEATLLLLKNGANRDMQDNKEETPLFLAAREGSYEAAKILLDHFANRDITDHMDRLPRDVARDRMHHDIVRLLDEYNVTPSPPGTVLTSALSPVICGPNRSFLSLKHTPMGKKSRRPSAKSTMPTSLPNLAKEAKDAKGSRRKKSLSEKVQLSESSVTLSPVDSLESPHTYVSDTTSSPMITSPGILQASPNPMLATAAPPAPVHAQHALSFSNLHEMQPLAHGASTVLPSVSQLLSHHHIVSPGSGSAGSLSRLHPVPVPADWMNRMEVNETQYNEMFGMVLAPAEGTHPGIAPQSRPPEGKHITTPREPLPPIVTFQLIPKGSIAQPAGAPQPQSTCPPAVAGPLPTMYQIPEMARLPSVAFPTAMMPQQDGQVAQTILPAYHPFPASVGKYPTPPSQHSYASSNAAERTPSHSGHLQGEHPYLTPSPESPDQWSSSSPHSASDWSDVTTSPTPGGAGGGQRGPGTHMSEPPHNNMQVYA
The target in experiment [6] is Pro-neuregulin-1, membrane-bound isoform (Homo sapiens) (UniProt Q02297). In words: small molecules binding neuregulin-1 protein – biochemical, small-molecule microarray, fluorescence 635/667, psychiatric disease protein project, primary screen (AID 1075).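 Further: score combines 667 nm spot fluorescence with signal to noise.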 The following applies: NRG1 binding, 635 nm fluorescence, higher = more signal.
Pro-neuregulin-1, membrane-bound isoform (Homo sapiens), sequence (Q02297 whole entry, looked up, the tested form may be a part, canonical isoform): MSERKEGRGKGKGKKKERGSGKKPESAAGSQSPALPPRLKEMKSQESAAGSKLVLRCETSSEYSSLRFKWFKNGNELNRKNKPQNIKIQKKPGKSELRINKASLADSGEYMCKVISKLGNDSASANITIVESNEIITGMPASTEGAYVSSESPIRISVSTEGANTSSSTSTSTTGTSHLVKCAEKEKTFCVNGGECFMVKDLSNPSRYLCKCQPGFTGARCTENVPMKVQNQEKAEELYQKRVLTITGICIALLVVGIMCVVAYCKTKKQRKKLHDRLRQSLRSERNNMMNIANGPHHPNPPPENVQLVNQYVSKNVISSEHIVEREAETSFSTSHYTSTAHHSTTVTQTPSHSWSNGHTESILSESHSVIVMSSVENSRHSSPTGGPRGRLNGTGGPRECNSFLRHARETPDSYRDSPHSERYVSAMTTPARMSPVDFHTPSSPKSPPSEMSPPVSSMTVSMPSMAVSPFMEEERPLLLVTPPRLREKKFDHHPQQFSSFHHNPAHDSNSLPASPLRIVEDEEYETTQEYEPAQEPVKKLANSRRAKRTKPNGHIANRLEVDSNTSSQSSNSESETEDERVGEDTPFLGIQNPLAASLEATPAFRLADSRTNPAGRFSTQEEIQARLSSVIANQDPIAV
In experiment [7] the test system is Neuregulin-1 EGF-like domain. Put plainly: small molecules binding NRG1 EGF domain – biochemical, small-molecule microarray, 635 nm fluorescence, primary screen (AID 1081).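 Further: binding of the protein to compounds printed on small-molecule microarray slides.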 The following applies: higher = more signal.
A short description of experiment [8]: FRG1 expression reporter modulators in myotubes – cell-based, C2C12 myotubes, firefly/Renilla luciferase, luminescence, FRG1 inhibition for FSHD, primary screen (AID 1084). The following applies: FRG1 promoter luciferase, higher = more signal, called active from +8 up or from −8 down.
Experiment [9] can be described thus: small molecules captured by biotinylated probe aFST – biochemical, small-molecule microarray, fluorescence 635/667, stem cell growth factor project, primary screen (AID 1086).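 Further: score merges 667 nm fluorescence with signal-to-noise of each printed compound spot.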 The following applies: higher = more signal.
Experiment [10] can be described thus: binders of probe aHhip on microarray, primary screen, stem cell growth factor project, biochemical, small-molecule microarray, fluorescence 635/667 (AID 1087).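 Further: score merges spot fluorescence at 667nm with spot signal to noise ratio.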 The following applies: higher = more signal.
The subject of experiment [11] is PRMT1 (protein arginine N-methyltransferase 1). Put plainly: small molecules binding arginine methyltransferase PRMT1 – biochemical, small-molecule microarray, 635 nm fluorescence, primary screen (AID 1088).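 Further: binding of Prmt1 protein to compounds spotted on small-molecule microarray slides.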 The following applies: higher = more signal.
Experiment [12] can be described thus: growth effects on S. cerevisiae YJM789 – YJM789 clinical isolate, OD600, 24 h, basal, primary screen (AID 1089).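 Further: growth of clinical yeast isolate S. cerevisiae YJM 789 seeded 1000 cells per well; test concentration not given here.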 The following applies: higher = more signal, called active from +8 up or from −8 down.
Experiment [13] in a line: S. pombe growth modifiers, basal conditions – strain 972, OD600, 24 h, no modulator, primary screen (AID 1090).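 Further: basal condition with compound alone and no growth modifier present; test concentration not given here.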 The following applies: S. pombe 972 growth, higher = more signal, called active from +8 up or from −8 down.
A short description of experiment [14]: budding yeast growth modifiers under rapamycin – strain BY4716, OD600, 96 h, primary screen (AID 1091). Further: test concentration not given here. The following applies: S. cerevisiae BY4716 + rapamycin, higher = more signal, called active from +8 up or from −8 down.
Experiment [15] addresses Torsin-1A-interacting protein 2 (Homo sapiens) (UniProt Q8NFQ8). In words: small molecules binding lysate-expressed LULL1 – cell lysate, human LULL1 lysate, 635/667 nm fluorescence, primary screen (AID 1092).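 Further: probe is lysate of COS7 cells overexpressing human LULL1; score merges per-feature 667 nm fluorescence with signal-to-noise.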 The following applies: small-molecule microarray, hLULL1 lysate binding, 635 nm fluorescence; higher = more signal.
Experiment [16] is described as follows: optical density change of DRC41 E. coli – strain DRC41, OD650, 24 h, E. coli filamentation project, primary screen (AID 1093).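 Further: MC1000 strain lacking acrAB efflux and sulA so SOS filamentation is blocked; test concentration not given here.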 The following applies: E. coli DRC41 growth, higher = more signal, called active from +8 up or from −8 down.
The nature of experiment [17]: probe aLefty2 binding to arrayed compounds – biochemical, biotinylated probe, 635/667 nm fluorescence, primary screen (AID 1094).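 Further: score merges spot fluorescence near 667 nm with spot signal-to-noise ratio.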 The following applies: small-molecule microarray, higher = more signal.
The test system of experiment [18] is Noggin (protein binding on small-molecule microarray). Put plainly: small molecules binding Noggin protein – biochemical, 635/667 nm fluorescence, primary screen (AID 1095).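 Further: score merges 667 nm feature fluorescence with signal to noise over triplicate slides.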 The following applies: 635 nm fluorescence, higher = more signal.
The target of experiment [19] is Neurogenic locus notch homolog protein 3 (Homo sapiens) (UniProt Q9UM47). In words: small molecules binding NOTCH3 protein – biochemical, 635/667 nm fluorescence, primary screen (AID 1096). The following applies: small-molecule microarray, 635 nm fluorescence, higher = more signal.
Experiment [20] in a line: probe aEGFR binding to arrayed compounds – biochemical, biotinylated probe, 635/667 nm fluorescence, primary screen (AID 1097).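 Further: probe is a biotinylated anti-EGFR antibody binding compounds printed on slides; score combines fluorescence near 667 nm and signal to noise of each spot.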 The following applies: small-molecule microarray, higher = more signal.

SMILES strings stand for the structures. Calls of active or inactive are those of the source.

The source of these data is PubChem BioAssay.

Torsin-1A-interacting protein 2 (Homo sapiens), sequence (Q8NFQ8 whole entry, looked up): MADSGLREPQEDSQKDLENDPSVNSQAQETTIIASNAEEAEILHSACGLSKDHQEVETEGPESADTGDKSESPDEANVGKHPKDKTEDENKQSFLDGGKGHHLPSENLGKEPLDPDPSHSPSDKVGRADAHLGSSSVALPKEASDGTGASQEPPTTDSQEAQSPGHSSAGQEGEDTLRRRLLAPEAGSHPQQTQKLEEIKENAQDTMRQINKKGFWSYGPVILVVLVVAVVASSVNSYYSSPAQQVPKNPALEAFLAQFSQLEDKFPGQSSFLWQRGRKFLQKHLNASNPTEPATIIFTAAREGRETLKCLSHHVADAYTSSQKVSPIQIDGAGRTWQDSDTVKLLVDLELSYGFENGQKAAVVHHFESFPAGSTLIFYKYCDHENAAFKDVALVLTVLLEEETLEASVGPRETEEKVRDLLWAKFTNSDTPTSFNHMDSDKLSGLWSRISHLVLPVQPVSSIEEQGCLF

On to `C=C(C1=CCN(S(=O)(=O)c2ccc(C)cc2)C1)[C@@H](OC(C)=O)[C@@H]1CCCN1S(=O)(=O)c1ccccc1[N+](=O)[O-]`, for which the composite z-score was -0.0883 in experiment [1]; -0.189 in experiment [2]; -0.05 in experiment [3]; 0.487 in [4]; -0.574 in experiment [5]; -0.158 in experiment [6]. The composite z-score is 0.406 in [7]; -0.344 in experiment [9]; -0.0994 in experiment [10]; -0.267 in experiment [11]; 1.2 in experiment [15]; -0.297 in [17]. Further, the results for the composite z-score in [18], in experiment [19] and in [20] were -0.305, 0.127 and -0.202, respectively. Moreover, the z-score in experiment [8] is -3.21 (inactive); in experiment [12], 0.943 (inactive); in experiment [13] it was 0.0893 (inactive); in experiment [14] it was 1.82 (inactive); in [16], 2.89 (inactive).
Consider `COCCOC(=O)N1C(=O)[C@@]2(c3cc(C#CC4(O)CCCCCC4)ccc31)[C@H](c1ccc(O)cc1)N1[C@H](c3ccccc3)[C@H](c3ccccc3)OC(=O)[C@H]1[C@@H]2C(N)=O`, for which the composite z-score in experiment [1] is -0.0102; in experiment [2], 1.54; in [3], 0.103; in experiment [4], 0.631; in experiment [5], 0.397; in [6], 1.1. Besides, the composite z-score was 0.874 in [7]; 0.351 in experiment [9]; -0.0173 in [10]; 1.5 in experiment [11]; 2.01 in [15]; 0.178 in experiment [17]. In addition, the composite z-score in [18] is 0.0282; in [19], 0.928; in experiment [20], -0.0924. Also, the z-score in [8] is -0.868 (inactive); in [12] it was -0.549 (inactive); in experiment [13], -3.29 (inactive); in experiment [14], -0.624 (inactive); in experiment [16], 2.01 (inactive).
`COc1ccc([Si](C)(C)[C@H]2[C@H](CC(=O)N(CCO)Cc3ccccc3)O[C@@]3(C(=O)N(Cc4ccc(N5CCC5=O)cc4)c4ccccc43)[C@@H]2C)cc1`: the composite z-score is 0.278 in [1]; 0.323 in [2]; -0.128 in [3]; -1.07 in experiment [4]; -0.741 in [5]; 1.02 in [6]. The composite z-score in experiment [7] was 0.469; in [9] it was -0.336; in experiment [10], -0.226; in experiment [11], 0.499; in experiment [15], 0.953; in [17] it was -0.166. The results for the composite z-score in [18], in experiment [19] and in experiment [20] were -0.156, -0.813 and -0.302, respectively. Further, the z-score in experiment [8] is -2.75 (inactive); in [12], 0.478 (inactive); in experiment [13] it was 0.617 (inactive); in experiment [14], 1.96 (inactive); in experiment [16], 1.48 (inactive).
`COc1ccc([Si](C)(C)[C@@H]2[C@@H](CCn3cc([C@H](O)c4ccccc4)nn3)O[C@]3(C(=O)N(C)c4c(Br)cc(C)cc43)[C@H]2C)cc1`: the composite z-score in [1] is 0.114; in [2] it was 0.301; in experiment [3], -0.116; in [4], -0.246; in [5], -0.802; in experiment [6], -0.115. In addition, the composite z-score is -0.288 in experiment [7]; -0.43 in [9]; 0.154 in experiment [10]; -0.0221 in experiment [11]; 0.215 in experiment [15]; -0.0295 in experiment [17]. The composite z-score in experiment [18] is 0.0639; in [19], -0.707; in [20], 0.0089. Besides, the z-score in experiment [8] was -2.54 (inactive); in experiment [12], -2.54 (inactive); in experiment [13], -0.793 (inactive); in experiment [14] it was 0.406 (inactive); in experiment [16], 2.87 (inactive).
In the case of `CCCNC(=O)[C@@]1(Sc2ccc(C)cc2)CC(=O)N(Cc2cc(C(F)(F)F)cc(C(F)(F)F)c2)[C@@H]1c1ccc(CO)cc1I`, the composite z-score is 0.71 in experiment [1]; 0.273 in [2]; -0.0775 in experiment [3]; -0.84 in [4]; -0.472 in [5]; 1.16 in [6]. The composite z-score in experiment [7] is 0.242; in [9], 0.267; in experiment [10] it was -0.0237; in experiment [11], 0.491; in experiment [15], 1.03; in experiment [17], 0.024. In addition, the composite z-score in [18] is -1.35; in experiment [19], -0.168; in [20], -0.118. In addition, the z-score in experiment [8] was -1.25 (inactive); in [12] it was -5.07 (inactive); in [13] it was -5.46 (inactive); in experiment [14], -0.894 (inactive); in experiment [16], 3.43 (inactive).
As for `C=CC[C@@H](OC(=O)Nc1ccc(SC)cc1)c1ccc(OCCO)cc1`, the composite z-score in experiment [1] was 1.15; in experiment [2] it was -0.325; in [3] it was -0.175; in [4] it was -0.932; in experiment [5] it was -1.77; in experiment [6], 0.767. For the same molecule, the composite z-score is 0.801 in experiment [7]; -0.464 in experiment [9]; -0.251 in [10]; -0.306 in experiment [11]; 2.42 in experiment [15]; 0.214 in [17]. The composite z-score in experiment [18] is -1.07; in experiment [19], -0.525; in [20] it was -0.204. The z-score in [8] was 4.02 (inactive); in [12], -0.0227 (inactive); in [13] it was -3.88 (inactive); in experiment [14], 0.0294 (inactive); in experiment [16] it was 1.4 (inactive).
